Reference: the supplement of paper PMC11732987, “Enantioselective OTUD7B fragment discovery through chemoproteomics screening and high-throughput optimisation” (Communications Chemistry, 2025)

Tests used:
Assay in all cases: log2 ratio of Biotin-Ahx-Ub-VS probe labelling (fragment/DMSO); higher = less target engagement (more negative = stronger competition), active = hit call of the paper (q ≤ 0.05, log2 ratio ≤ -1)
Settings in all cases: compound concentration: 200 uM; treatment time: 3 h
USP34 = USP34 (UniProt Q70CQ2)
How it was run: (§1)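 The table lists average log2 ratios of fragment over vehicle, from an unpaired t-test on global-median-normalised Spectronaut label-free quantities. Proteins with ≥2 unique peptides were used. Samples were HEK293T lysate (495 µg) treated in triplicate with fragment at 200 µM or vehicle for 3 h, then with Biotin-Ahx-Ub-VS (0.5 µM final) for 1 h, with labelled DUBs NeutrAvidin-enriched and run by diaPASEF LC-MS/MS.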

USP36 = target: T1, USP36 (UniProt Q9P275)
T1 sequence (whole entry): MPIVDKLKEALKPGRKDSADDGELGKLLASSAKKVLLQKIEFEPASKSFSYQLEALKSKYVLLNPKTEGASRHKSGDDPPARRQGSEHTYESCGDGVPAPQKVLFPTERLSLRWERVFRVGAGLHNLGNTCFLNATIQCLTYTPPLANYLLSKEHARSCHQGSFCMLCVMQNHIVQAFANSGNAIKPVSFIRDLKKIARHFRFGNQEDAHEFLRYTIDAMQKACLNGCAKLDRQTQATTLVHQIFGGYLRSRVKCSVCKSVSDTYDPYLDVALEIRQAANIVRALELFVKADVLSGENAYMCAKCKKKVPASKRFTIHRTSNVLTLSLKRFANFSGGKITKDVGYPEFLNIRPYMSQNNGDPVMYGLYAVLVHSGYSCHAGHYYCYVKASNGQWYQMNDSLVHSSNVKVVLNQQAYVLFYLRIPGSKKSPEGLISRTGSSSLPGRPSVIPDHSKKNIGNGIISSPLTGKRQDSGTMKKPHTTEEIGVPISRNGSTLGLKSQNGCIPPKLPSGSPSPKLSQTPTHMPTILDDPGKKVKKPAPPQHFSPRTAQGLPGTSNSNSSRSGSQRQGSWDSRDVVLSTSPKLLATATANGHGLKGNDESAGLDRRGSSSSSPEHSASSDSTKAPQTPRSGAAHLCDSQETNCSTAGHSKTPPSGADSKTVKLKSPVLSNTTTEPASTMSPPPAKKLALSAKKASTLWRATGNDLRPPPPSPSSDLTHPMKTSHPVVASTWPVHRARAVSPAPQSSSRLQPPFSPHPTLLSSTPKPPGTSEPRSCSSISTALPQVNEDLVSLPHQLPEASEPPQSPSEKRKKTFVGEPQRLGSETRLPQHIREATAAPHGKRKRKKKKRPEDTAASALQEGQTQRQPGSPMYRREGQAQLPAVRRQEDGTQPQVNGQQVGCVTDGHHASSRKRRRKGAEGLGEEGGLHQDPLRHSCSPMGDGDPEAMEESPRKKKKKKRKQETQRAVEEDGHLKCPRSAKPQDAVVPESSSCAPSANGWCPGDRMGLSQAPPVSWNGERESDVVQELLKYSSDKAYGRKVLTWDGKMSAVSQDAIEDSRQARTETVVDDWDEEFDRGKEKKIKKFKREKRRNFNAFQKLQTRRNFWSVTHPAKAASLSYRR
How it was run: as §1

USP38 = target: T2, USP38 (UniProt Q8NB14)
T2 sequence (whole entry): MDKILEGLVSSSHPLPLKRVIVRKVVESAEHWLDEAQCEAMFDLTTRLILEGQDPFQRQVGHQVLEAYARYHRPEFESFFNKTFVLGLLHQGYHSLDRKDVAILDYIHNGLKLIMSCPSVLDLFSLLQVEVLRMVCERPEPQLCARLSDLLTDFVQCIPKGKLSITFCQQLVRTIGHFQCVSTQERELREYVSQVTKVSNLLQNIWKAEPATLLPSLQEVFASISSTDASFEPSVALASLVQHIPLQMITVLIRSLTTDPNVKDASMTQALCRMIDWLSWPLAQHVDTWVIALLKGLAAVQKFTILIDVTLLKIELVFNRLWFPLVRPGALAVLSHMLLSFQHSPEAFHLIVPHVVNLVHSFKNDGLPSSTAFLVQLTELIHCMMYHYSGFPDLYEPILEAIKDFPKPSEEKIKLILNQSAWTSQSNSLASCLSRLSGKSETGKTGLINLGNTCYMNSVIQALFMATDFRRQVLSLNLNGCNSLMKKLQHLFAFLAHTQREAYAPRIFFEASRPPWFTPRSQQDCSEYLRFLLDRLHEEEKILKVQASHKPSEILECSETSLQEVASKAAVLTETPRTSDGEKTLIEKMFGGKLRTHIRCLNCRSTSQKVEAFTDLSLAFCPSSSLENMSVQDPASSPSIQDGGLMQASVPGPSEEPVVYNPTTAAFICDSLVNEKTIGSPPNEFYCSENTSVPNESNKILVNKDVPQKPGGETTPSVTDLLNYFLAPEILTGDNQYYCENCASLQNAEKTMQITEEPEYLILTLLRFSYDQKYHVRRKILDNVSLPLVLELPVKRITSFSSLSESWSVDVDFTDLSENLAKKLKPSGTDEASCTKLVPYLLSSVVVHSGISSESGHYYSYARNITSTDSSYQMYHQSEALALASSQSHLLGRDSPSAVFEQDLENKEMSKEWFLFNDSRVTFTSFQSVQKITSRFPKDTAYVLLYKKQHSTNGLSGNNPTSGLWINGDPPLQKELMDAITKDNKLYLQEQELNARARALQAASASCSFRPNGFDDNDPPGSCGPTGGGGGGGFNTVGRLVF
How it was run: as §1

USP39 = target: T3, USP39 (UniProt Q53GS9)
T3 sequence (whole entry): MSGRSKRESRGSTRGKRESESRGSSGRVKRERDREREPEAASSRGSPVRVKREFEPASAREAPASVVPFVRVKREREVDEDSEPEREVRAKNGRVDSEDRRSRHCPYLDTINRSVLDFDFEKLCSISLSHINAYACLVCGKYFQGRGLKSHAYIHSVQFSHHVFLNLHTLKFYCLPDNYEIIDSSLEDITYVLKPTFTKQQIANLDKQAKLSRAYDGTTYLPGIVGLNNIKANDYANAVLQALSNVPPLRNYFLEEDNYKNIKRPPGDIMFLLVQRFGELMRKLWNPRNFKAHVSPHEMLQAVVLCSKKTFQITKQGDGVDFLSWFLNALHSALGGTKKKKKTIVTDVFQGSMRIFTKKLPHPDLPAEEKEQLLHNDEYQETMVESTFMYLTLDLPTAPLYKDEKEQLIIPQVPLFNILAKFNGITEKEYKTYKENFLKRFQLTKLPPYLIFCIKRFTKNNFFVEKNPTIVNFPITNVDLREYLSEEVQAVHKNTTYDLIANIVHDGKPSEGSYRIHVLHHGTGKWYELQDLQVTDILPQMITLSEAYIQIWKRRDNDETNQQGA
How it was run: as §1

USP4 = target: T4, USP4 (UniProt Q13107)
T4 sequence (whole entry): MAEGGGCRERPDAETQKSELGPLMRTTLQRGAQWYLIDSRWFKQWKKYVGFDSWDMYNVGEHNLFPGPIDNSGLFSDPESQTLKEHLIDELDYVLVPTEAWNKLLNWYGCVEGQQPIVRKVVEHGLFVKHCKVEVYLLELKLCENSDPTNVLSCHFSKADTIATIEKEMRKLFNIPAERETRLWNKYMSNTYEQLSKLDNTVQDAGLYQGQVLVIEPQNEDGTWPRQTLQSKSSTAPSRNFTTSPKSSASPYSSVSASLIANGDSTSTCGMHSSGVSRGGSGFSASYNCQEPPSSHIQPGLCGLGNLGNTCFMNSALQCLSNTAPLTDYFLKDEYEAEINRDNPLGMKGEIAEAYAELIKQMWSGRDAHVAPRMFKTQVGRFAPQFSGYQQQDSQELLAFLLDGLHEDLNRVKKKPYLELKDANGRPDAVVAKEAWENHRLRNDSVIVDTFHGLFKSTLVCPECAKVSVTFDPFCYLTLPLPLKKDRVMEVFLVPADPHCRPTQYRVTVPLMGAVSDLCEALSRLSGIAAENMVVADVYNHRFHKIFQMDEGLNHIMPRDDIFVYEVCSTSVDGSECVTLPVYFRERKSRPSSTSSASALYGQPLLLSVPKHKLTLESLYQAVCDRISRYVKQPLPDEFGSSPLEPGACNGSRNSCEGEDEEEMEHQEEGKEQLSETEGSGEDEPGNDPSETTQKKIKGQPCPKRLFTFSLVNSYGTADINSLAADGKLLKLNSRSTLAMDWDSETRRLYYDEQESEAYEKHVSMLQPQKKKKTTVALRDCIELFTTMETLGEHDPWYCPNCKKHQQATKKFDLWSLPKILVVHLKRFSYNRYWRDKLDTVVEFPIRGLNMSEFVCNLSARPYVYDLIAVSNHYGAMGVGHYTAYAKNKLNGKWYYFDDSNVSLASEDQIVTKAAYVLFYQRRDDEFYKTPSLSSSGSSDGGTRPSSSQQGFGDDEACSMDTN
How it was run: as §1

Measured: log2 ratio of Biotin-Ahx-Ub-VS probe labelling

USP34, sequence (Q70CQ2 whole entry, the tested form may be a part): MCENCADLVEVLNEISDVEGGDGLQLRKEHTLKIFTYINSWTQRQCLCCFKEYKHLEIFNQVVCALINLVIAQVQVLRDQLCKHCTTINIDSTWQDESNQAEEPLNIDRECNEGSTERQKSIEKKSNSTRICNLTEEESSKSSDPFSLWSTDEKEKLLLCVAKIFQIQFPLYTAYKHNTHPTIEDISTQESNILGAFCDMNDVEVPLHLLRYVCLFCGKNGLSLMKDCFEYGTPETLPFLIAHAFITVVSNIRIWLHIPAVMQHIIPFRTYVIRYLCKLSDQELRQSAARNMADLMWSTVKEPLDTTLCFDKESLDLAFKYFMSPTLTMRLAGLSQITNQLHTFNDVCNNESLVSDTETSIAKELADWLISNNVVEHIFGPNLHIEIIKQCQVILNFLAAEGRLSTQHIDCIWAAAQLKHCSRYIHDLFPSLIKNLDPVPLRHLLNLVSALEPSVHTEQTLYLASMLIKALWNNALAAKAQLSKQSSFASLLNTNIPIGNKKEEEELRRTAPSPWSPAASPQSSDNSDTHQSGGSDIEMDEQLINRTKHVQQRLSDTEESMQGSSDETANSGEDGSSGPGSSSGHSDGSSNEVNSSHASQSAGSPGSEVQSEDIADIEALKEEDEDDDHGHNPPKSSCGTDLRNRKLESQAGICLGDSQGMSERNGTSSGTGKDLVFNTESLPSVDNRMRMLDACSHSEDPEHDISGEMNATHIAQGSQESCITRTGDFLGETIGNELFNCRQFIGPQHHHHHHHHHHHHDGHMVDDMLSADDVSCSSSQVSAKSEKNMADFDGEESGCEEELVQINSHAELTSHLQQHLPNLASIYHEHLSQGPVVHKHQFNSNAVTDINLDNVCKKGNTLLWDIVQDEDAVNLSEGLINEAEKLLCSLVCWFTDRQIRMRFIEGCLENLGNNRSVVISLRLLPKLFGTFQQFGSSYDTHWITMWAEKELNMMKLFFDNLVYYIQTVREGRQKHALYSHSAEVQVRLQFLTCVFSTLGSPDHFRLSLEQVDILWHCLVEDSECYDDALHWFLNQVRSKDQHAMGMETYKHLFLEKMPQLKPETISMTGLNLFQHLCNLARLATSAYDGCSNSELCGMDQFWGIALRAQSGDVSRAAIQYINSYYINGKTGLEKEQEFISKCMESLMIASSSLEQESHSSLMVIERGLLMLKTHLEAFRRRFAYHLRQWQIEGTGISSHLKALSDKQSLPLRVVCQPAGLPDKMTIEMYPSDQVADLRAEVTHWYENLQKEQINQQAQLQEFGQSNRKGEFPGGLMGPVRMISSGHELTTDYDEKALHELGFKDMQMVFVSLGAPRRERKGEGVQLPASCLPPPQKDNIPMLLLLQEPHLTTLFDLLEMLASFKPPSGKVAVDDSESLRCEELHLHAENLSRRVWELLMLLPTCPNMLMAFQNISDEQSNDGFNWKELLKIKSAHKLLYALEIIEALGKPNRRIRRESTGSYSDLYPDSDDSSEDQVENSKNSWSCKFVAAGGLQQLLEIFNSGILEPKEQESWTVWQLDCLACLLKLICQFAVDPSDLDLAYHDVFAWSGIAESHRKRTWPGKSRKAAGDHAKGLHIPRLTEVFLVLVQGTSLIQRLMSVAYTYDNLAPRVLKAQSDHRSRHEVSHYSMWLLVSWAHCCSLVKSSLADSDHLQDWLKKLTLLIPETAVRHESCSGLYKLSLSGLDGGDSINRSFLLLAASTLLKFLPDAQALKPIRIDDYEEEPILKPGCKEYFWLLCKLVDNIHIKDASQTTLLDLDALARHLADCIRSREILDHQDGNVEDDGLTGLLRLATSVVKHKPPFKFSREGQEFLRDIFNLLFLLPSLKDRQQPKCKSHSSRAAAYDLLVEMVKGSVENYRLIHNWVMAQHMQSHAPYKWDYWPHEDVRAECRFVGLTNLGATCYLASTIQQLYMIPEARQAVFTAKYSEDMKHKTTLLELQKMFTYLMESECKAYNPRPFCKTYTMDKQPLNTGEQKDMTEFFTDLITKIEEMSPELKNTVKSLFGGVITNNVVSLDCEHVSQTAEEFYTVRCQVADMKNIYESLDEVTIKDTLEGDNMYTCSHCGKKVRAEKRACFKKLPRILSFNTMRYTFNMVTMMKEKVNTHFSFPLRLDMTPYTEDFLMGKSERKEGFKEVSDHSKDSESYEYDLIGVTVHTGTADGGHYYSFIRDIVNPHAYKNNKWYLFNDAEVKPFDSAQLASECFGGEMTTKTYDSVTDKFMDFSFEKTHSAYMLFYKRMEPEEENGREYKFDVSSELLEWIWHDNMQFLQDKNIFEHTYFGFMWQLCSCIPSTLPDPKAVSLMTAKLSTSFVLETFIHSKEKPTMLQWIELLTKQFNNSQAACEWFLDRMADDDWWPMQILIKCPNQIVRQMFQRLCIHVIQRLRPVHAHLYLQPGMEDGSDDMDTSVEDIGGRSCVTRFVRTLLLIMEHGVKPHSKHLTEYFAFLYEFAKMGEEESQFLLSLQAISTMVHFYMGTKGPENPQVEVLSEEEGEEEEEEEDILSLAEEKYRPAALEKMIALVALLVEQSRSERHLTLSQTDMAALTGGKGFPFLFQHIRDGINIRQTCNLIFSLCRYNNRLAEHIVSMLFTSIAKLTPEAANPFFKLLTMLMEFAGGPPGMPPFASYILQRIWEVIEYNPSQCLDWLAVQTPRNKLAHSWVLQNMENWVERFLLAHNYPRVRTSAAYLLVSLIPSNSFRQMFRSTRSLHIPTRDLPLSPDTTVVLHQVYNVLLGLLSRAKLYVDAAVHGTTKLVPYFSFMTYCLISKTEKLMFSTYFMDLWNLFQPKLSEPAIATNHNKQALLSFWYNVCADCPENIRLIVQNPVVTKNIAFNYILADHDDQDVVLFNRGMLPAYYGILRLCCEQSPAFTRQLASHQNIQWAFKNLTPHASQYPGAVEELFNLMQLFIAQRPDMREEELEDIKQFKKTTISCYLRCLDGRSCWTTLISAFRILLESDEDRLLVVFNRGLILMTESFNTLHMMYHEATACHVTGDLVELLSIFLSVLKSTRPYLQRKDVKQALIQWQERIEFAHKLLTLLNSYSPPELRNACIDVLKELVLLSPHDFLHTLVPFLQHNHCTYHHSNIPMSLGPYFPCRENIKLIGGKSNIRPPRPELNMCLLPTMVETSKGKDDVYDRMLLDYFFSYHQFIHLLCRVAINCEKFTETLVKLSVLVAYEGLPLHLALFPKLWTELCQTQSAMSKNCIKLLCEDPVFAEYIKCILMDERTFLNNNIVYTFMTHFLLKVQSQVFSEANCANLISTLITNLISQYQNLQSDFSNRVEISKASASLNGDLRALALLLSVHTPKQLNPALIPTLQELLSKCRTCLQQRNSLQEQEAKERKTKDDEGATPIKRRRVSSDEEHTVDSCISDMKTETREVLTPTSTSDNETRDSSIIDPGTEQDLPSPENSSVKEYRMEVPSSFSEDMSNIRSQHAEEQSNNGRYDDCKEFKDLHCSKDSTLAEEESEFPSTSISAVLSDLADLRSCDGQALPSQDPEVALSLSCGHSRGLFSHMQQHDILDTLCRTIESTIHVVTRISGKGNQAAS

COc1cccc(CN(C)C(=O)CCl)c1
inactive: USP34 0.0183 | USP36 -0.187 | USP38 0.0437 | USP39 0.0189 | USP4 -0.4
